The record followed here is PubChem BioAssay (NCI).

Compounds without any hit were thinned out: in the full panel of roughly 83,000, 20% have a hit.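 In brief: 96-well plates, 48 h treatment, single concentration, percent growth endpoint.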 Unmarked numbers belong to inactive results. Active and inactive are the calls of the source. How the source made its calls: active means growth percent below 10; inactive means the rest.

Test systems include RPMI-8226 leukemia; OVCAR-8 ovarian; OVCAR-5 ovarian; OVCAR-4 ovarian; SK-OV-3 ovarian; IGROV1 ovarian; OVCAR-3 ovarian; HS 578T breast; NCI/ADR-RES ovarian; T-47D breast.
Holding throughout (experiment): NCI-60 one-dose screen, 48 h (100 = growth as untreated, 0 = no growth, -100 = all killed)
Holding throughout (conditions): 10 µM unless noted

As for `COc1ccc(-c2nsc3c2NC(=O)CC3c2ccc3c(c2)OCCO3)cc1` (stereo not given), the growth with RPMI-8226 leukemia is 31.5%; in the test on OVCAR-8 ovarian it was 35.3%; in the test with OVCAR-5 ovarian it was 37.5%; in the test on OVCAR-4 ovarian, 36.9%; with SK-OV-3 ovarian, 3.12% (active); in the test with IGROV1 ovarian, 49%. For the same compound, the growth was -38.6% (active) with OVCAR-3 ovarian, 28.4% with HS 578T breast, 21% in the test on NCI/ADR-RES ovarian and 50.2% in the test on T-47D breast.

As to `CCCCNc1nc(NC(C)(C)C)nc(NC(C)(C)C)n1`, the growth was 17.7% in the test on RPMI-8226 leukemia; 59.5% in the test on OVCAR-8 ovarian; 62% with OVCAR-5 ovarian; 55.2% in the test with OVCAR-4 ovarian; 81.9% in the test with SK-OV-3 ovarian; 51.3% in the test with IGROV1 ovarian. In addition, the growth in the test with OVCAR-3 ovarian was 54.2%; in the test on HS 578T breast, 67.7%; in the test with NCI/ADR-RES ovarian, 53.3%; in the test on T-47D breast, 45.3%.

`COc1ccc(/C=C/C(=O)c2ccc3cc(OC)c(OC)cc3c2)cc1OC`: the growth with RPMI-8226 leukemia was 4.57% (active); in the test on OVCAR-8 ovarian, 11.4%; in the test on OVCAR-5 ovarian, 29.6%; in the test on OVCAR-4 ovarian, 25.5%; in the test with SK-OV-3 ovarian, 63.3%; in the test on IGROV1 ovarian, 53.8%. Also, the growth was 15.5% in the test with OVCAR-3 ovarian, 77.2% with HS 578T breast, 11.5% with NCI/ADR-RES ovarian and 47.5% in the test on T-47D breast.

As to `O=C1C(=O)c2c(ccc3ccccc23)-c2ccccc21`, the growth is 4.32% (active) in the test on RPMI-8226 leukemia; 2.95% (active) in the test with OVCAR-8 ovarian; -22.4% (active) with OVCAR-5 ovarian; -95.3% (active) in the test on OVCAR-4 ovarian; 91.5% in the test with SK-OV-3 ovarian; -21.4% (active) in the test with IGROV1 ovarian. Moreover, the growth in the test on OVCAR-3 ovarian was -25.5% (active); in the test with HS 578T breast, -8.76% (active); with NCI/ADR-RES ovarian it was -1.89% (active); with T-47D breast, -48.6% (active).

In the case of `O=c1oc2ccc(Br)cc2c(=O)n1-c1ccc(I)cc1F`, the growth in the test on RPMI-8226 leukemia was -28.3% (active); in the test on OVCAR-8 ovarian, 10.4%; with OVCAR-5 ovarian it was 22%; with OVCAR-4 ovarian, 15.2%; with SK-OV-3 ovarian it was 6.53% (active); in the test with IGROV1 ovarian it was 15.8%. Moreover, the growth was 5.31% (active) with OVCAR-3 ovarian, 0.536% (active) in the test on HS 578T breast, 9.96% (active) in the test on NCI/ADR-RES ovarian and -1.18% (active) in the test on T-47D breast.

As for `CCOc1ccc2c(c1)CN(Cc1ccc(Cl)cc1)CO2`, the growth in the test with RPMI-8226 leukemia is 43.3%; with OVCAR-8 ovarian it was 34.1%; in the test with OVCAR-5 ovarian, 90.9%; with OVCAR-4 ovarian it was -27.4% (active); in the test on SK-OV-3 ovarian, 13.5%; with IGROV1 ovarian it was 71%. Further, the growth in the test on OVCAR-3 ovarian was 22.2%; in the test with HS 578T breast it was -7.66% (active); with NCI/ADR-RES ovarian it was 43.7%; in the test on T-47D breast, 52.4%.

`COc1cc(C(C)n2cc(-c3ccccc3)nn2)ccc1OC1CCCCC1` (stereo not given): the growth was 35% in the test with RPMI-8226 leukemia; 55.3% with OVCAR-8 ovarian; 92.6% with OVCAR-5 ovarian; 55.2% with OVCAR-4 ovarian; 73.4% in the test with SK-OV-3 ovarian; 77.2% in the test on IGROV1 ovarian. For the same compound, the growth in the test on OVCAR-3 ovarian is 67.6%; in the test on HS 578T breast it was 91.4%; with NCI/ADR-RES ovarian, 49.3%; in the test on T-47D breast it was 58.8%.

Consider `CCn1c(-c2nonc2Nc2ccc(OC)cc2)nc2ccccc21`, for which the growth in the test on RPMI-8226 leukemia was 117%; in the test with OVCAR-8 ovarian it was 102%; with OVCAR-5 ovarian it was 107%; with OVCAR-4 ovarian, 101%; in the test with SK-OV-3 ovarian, 111%; in the test with IGROV1 ovarian it was 106%. Besides, the growth in the test on OVCAR-3 ovarian was 112%; with HS 578T breast, 96.7%; in the test on NCI/ADR-RES ovarian it was 96%; with T-47D breast, 97.3%.

Turning to `Cc1ccc(S(=O)(=O)c2c(COC(=O)c3cccc(C)c3)c(-c3ccccc3)nn2C)cc1`, the growth in the test with RPMI-8226 leukemia was 78.5%; in the test with OVCAR-8 ovarian, 88.5%; in the test with OVCAR-5 ovarian it was 115%; with OVCAR-4 ovarian, -59% (active); in the test on SK-OV-3 ovarian, 104%; in the test with IGROV1 ovarian, 80.9%. The growth with OVCAR-3 ovarian was -77.9% (active); in the test with HS 578T breast, 99.9%; in the test with NCI/ADR-RES ovarian, 106%; in the test with T-47D breast, -64.3% (active).

As to `Cc1ccc(F)cc1NC(=O)c1cc(Cl)ccc1Nc1ccccc1`, the growth was 32.2% in the test on RPMI-8226 leukemia; 27.3% in the test on OVCAR-8 ovarian; 70.2% in the test with OVCAR-5 ovarian; 51.6% in the test on OVCAR-4 ovarian; 82.8% in the test on SK-OV-3 ovarian; 71% in the test with IGROV1 ovarian. The growth with OVCAR-3 ovarian was 53.4%; in the test on HS 578T breast it was 90.4%; in the test with NCI/ADR-RES ovarian, 40.1%; in the test with T-47D breast, 37.1%.

For the compound `O=C(NC(=S)Nc1cccc(NC(=S)NC(=O)c2ccccc2)c1)c1ccccc1`, the growth in the test on RPMI-8226 leukemia was 80.9%; in the test on OVCAR-8 ovarian, 31.6%; in the test with OVCAR-5 ovarian, 116%; in the test with OVCAR-4 ovarian, 16.4%; with SK-OV-3 ovarian, 44.1%; with IGROV1 ovarian, 69.1%. Moreover, the growth in the test on OVCAR-3 ovarian is 65.1%; in the test on HS 578T breast, 18.7%; in the test on NCI/ADR-RES ovarian, 60.1%; in the test on T-47D breast it was 54.6%.

Consider `O=S1(=O)CCN(Cc2ccccc2)CC1`, for which the growth in the test on RPMI-8226 leukemia was 102%; in the test with OVCAR-8 ovarian it was 111%; in the test on OVCAR-5 ovarian, 96.2%; with OVCAR-4 ovarian, 107%; with SK-OV-3 ovarian, 101%; in the test with IGROV1 ovarian it was 119%. In addition, the growth was 105% with OVCAR-3 ovarian, 109% with HS 578T breast, 106% in the test with NCI/ADR-RES ovarian and 93.3% in the test on T-47D breast.

In the case of `COc1cc(C2C(C#N)=C(N)OC3=C2C(=O)c2ccccc2C3=O)cc(OC)c1OC` (stereo not given), the growth with RPMI-8226 leukemia is 18.5%; in the test with OVCAR-8 ovarian, 17.4%; with OVCAR-5 ovarian, 44%; in the test with OVCAR-4 ovarian it was 74.1%; in the test with SK-OV-3 ovarian, 29.9%; with IGROV1 ovarian, 47.7%. The growth is 3.34% (active) in the test with OVCAR-3 ovarian, 8.28% (active) with HS 578T breast, 70.5% in the test with NCI/ADR-RES ovarian and 67.3% in the test with T-47D breast.

`Cc1ccc(Nc2nc(N)c3ccccc3n2)cc1Cl`: the growth with RPMI-8226 leukemia was 24%; in the test on OVCAR-8 ovarian, 57.8%; with OVCAR-5 ovarian it was 75.5%; in the test on OVCAR-4 ovarian it was 55.7%; with SK-OV-3 ovarian it was 80.4%; with IGROV1 ovarian, 57.3%. Besides, the growth in the test on OVCAR-3 ovarian is 63.5%; in the test with HS 578T breast, 101%; in the test with NCI/ADR-RES ovarian, 45.5%; in the test on T-47D breast, 58.1%.
